From the supplement of paper PMC11417369
± gives the standard deviation of the averaged measurements. Over roughly 25,000 sequences, “ln(normalized median fluorescence intensity)” has its median near 7.9; the highest 2% begin near 11. Only a selection was taken, and the highest values are over-represented in it overall.

system: PfAP2-I AP2 domain 3 (GST-tagged); experiment: gcPBM binding intensity (ln(normalized median fluorescence intensity)); higher = stronger DNA binding
Method in brief: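 The binding buffer was 1× PBS containing 1% milk, 0.2 mg/ml BSA, 0.5% salmon testes DNA and 0.03% Triton X-100. In it, GST-tagged P. falciparum DNA-binding domains expressed in E. coli were applied for 1 h to an Agilent 4 × 180k array of primer-extended double-stranded 36-bp intergenic genomic probes plus negative controls. Binding intensity, read with Alexa488 anti-GST antibody and a 488 nm scan, is the highest Masliner-normalised natural-log median intensity across replicate spots of either probe orientation.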

Going from “TATTAATGATAAGAATATTTTATATGATACATGCAT [CACACA_negctrl_site923]” to “GAAAGAAAATATTAAGTGCATATTTTAATGATACAA [GTGCAC_site9712]”, the “gcPBM binding intensity (ln)” value rises from 7.46 ± 0.68 to 9.02 ± 0.2.

Going from ATTTTTAATGGATAAGTGCATAATATTATGATGCAA to “TTTTTTTTTTTGTGTGCATGTGCTAGGAAAGGTAGG [TGCATGCA_site330]”, the “gcPBM binding intensity (ln)” value falls from 10.9 ± 0.64 to 8.85 ± 0.11.

“TACTTCATATAATTAGCACACAATAATTTCTCATTT [CACACA_site2872]” and “GTATTTATAATACGGCGTACATAAAAAAAAAAAAAA [XGTACX_site3705]” are within error of each other in “gcPBM binding intensity (ln)” value: 8.31 ± 0.45 for the first, 8.14 ± 0.45 for the second.

“AATGCTATCATTAATGCACACATTTAAAATTAATAT [CACACA_site3548]” and “AATGCTATCATTAATGCACACATTTAAACTTAATAT [CACACA_site5878]” are the same in “gcPBM binding intensity (ln)” value: 11 ± 0.55 for the first, 11 ± 0.61 for the second.

“TATCATTTTTTTAAAACACACATAATAATATAAATA [CACACA_site2845]” and “AAATTTAATTTTATATCACACATTAAATTTTAATGG [CACACA_site4251]” are within error of each other in “gcPBM binding intensity (ln)” value: 7.82 ± 0.31 for the first, 7.65 ± 0.58 for the second.

“TAATATATTATAAACACATGCACATTAATAATAACT [TGCATGCA_site708]” and “TAAATTAATACCTATGCACACATTTTTTTTTTTAAA [CACACA_site1238]” are within error of each other in “gcPBM binding intensity (ln)” value: 8.08 ± 0.58 for the first, 8.32 ± 0.47 for the second.

“GAAAAAATAAAATAAAGTACATAACTATAATAAAAA [XGTACX_site4807]” and “TTTTTTTTTTTTTTTACACACTGCATACAAGAAAAA [CACACA_site5642]” are within error of each other in “gcPBM binding intensity (ln)” value: 7.9 ± 0.34 for the first, 8.54 ± 0.66 for the second.

Compared with “TGTGCACGCATATACACACACAAATACAATGATAAA [CACACA_site6656]”, “TATTATATTTGTATGTGTACTTATATGGTTGTAATA [XGTACX_site4548]” is lower in “gcPBM binding intensity (ln)” value: 8.92 ± 0.11 for the first, 7.87 ± 0.26 for the second.

TACCCTTGCATGTAGGTGCAATTTTTTTTTTTTTTT and “ATTTATATTACCCTTGCATGTAGGTGCAATTTTTTT [TGCATGCA_site757]” are the same in “gcPBM binding intensity (ln)” value: 10.6 ± 0.35 for the first, 10.64 ± 0.085 for the second.

Compared with “AAAATTATGCAGTAGGTGCAATACCCTCGGCTTTTT [GTGCAC_site9556]”, “TTCCTGTTAATTACAACACACAATTCTTATTTTATG [CACACA_site6507]” is lower in “gcPBM binding intensity (ln)” value: 11.1 ± 0.64 for the first, 7.98 ± 0.52 for the second.

“ACAAAACTCTTTAATTGTACAAATATAATATAAAAA [XGTACX_site5690]” and “TATTTATAAATGAACACACACGCAATTTGAATCGAA [CACACA_site3371]” are within error of each other in “gcPBM binding intensity (ln)” value: 7.74 ± 0.63 for the first, 8.04 ± 0.46 for the second.

“TTAATTAAATATAGGGGTACATATTATATATGTTTT [XGTACX_site3677]” and “TGCTATATAATATGAGCACACATAAGATTTGGTGTT [CACACA_site8148]” are within error of each other in “gcPBM binding intensity (ln)” value: 7.76 ± 0.42 for the first, 8.05 ± 0.6 for the second.

First: TTACGCTGCTATATAGTGCACATAATATATGACCTG
Second: TATATATATATATGTGCACACATAATAAAAAAAAAA [CACACA_site3830]
The “gcPBM binding intensity (ln)” value of the first is higher: 11 ± 0.24 for the first, 10.55 ± 0.035 for the second.

Compared with “TAAAACACTCATGGCACACATAAAACATTTTTATGA [CACACA_site3574]”, TCAATTTGGAACGGTATGCACTAATTTTATATTTTT is higher in “gcPBM binding intensity (ln)” value: 8.18 ± 0.24 for the first, 9.02 ± 0.19 for the second.

“TATTTTAAAACAAAAATATAATTTCATAAAAATATA [CACACA_negctrl_site394]” and “TGTAATTGTTTAAAGGGTACATATATCAGATGTCTT [XGTACX_site5877]” are within error of each other in “gcPBM binding intensity (ln)” value: 7.2 ± 0.47 for the first, 7.62 ± 0.54 for the second.

“TATATCATTATATAAACACACAATATGTTTTTTATA [CACACA_site3781]” and “TTTATTTATATAATTACACACATATATACGCAAATG [CACACA_site2794]” are within error of each other in “gcPBM binding intensity (ln)” value: 7.42 ± 0.54 for the first, 7.78 ± 0.31 for the second.

“TATTTAATTATATAAAATTAAATTTTTAATTCTTCC [CACACA_negctrl_site473]” and “TTTTTTTCTCACAATCGTACATAAATACATATATAT [XGTACX_site3150]” are within error of each other in “gcPBM binding intensity (ln)” value: 7.28 ± 0.53 for the first, 8.12 ± 0.54 for the second.

Going from “GGTATTTTCACATATAGTACACAAAAATAAAATAAA [XGTACX_site2139]” to “TGTTTTTCATAGTGCACACATAACCAAAAATAGTAT [CACACA_site3150]”, the “gcPBM binding intensity (ln)” value rises from 8.48 ± 0.099 to 11.5 ± 0.67.

Going from AATAAATTCATGATAGTGCAAAAATTATTTTTGTTA to “TTTGTTTTTCATAGTGCACACATAACCAAAAATAGT [CACACA_site9030]”, the “gcPBM binding intensity (ln)” value rises from 9.49 ± 0.028 to 11.3 ± 0.46.

First: TTTCATAACAAAAAAGTGCAAAATAGCACGAACATT [GTGCAC_site9703]
Second: AAATATTCATAGTATACACACATTTATTTATAACCA [CACACA_site6502]
The “gcPBM binding intensity (ln)” value of the first is higher: 10.66 ± 0.049 for the first, 7.88 ± 0.52 for the second.

“GAAAAAATTTTATGGTGTACTTTATTTATTTATATA [XGTACX_site6323]” and “TATTTTAAAGAGAAAACATGCATTATATAGAACATT [TGCATGCA_site328]” are within error of each other in “gcPBM binding intensity (ln)” value: 8.06 ± 0.28 for the first, 7.93 ± 1 for the second.

“AATATAATATAATGCACACATAAACAAAAAAAAAAA [CACACA_site783]” and “AATATAATATAATGCACACATAAAACAAAAAAAAAA [CACACA_site3012]” are within error of each other in “gcPBM binding intensity (ln)” value: 11.2 ± 1 for the first, 11 ± 0.86 for the second.

Compared with “AAAATATATACACAAACATGCATATAATAAATAAAT [TGCATGCA_site711]”, “AATATAAACACAAACACACACATATATATATATATA [CACACA_site4307]” is higher in “gcPBM binding intensity (ln)” value: 7.98 ± 0.83 for the first, 9.49 ± 0.45 for the second.
